Compound activity deposited in PubChem BioAssay by National Center for Advancing Translational Sciences (NCATS).
NS1 function inh = blocks influenza NS1 protein function; Potency, µM (highest dose often 46.1 µM); 0.4% of 270,000 active; calls by dose curve; also: actives are rising curves; nearly all actives have a fitted effect of over 50% in size
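S. cerevisiae expressing influenza A NS1, grown in glucose, washed, then diluted 1:100 into pH 6.0 -URA galactose medium with 23 nl compound. Growth recovery read as OD600; NS1-free strain serves as control.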
Giardia FBPA inh = inhibitors of Giardia lamblia fructose-1,6-bisphosphate aldolase | A8B2U2 | purified Giardia FBPA | Potency, µM (titrated, usually from 59.6 µM), hits mostly inhibitors | 0.71% of 290,000 active; also: nearly all actives have a fitted effect of over 55% in size
Target sequence (A8B2U2 whole entry, looked up): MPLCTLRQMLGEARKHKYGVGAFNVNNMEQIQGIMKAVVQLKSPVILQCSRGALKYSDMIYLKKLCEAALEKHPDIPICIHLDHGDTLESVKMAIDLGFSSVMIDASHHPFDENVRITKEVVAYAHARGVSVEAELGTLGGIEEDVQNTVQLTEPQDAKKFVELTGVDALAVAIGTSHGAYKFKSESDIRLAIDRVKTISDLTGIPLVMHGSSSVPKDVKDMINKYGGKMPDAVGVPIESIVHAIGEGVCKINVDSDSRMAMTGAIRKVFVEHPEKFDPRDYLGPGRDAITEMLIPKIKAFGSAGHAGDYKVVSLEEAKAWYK
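40 nM FBPA preincubated 10 min at RT with compound (up to 57.5 uM final), then substrate plus GAPDH/TPI/NAD/arsenate coupling and diaphorase/resazurin added. Fluorescence read after 20 min at RT, 525/598 nm.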
CHX counter = affects cycloheximide protein synthesis inhibition readout, counter-screen. cell reporter, cycloheximide protein synthesis inhibition counterscreen. max response, %. 12% of 300,000 active; in the data active = max response mostly above about 13%, no sharp cut-off; inactive = mostly below about 14%; also: read at 38.3 µM for the half of the compounds with a filed dose
Shiga inhibitor = blocks Shiga toxin action in Vero cells. Vero cells, Shiga toxin protein synthesis inhibition reporter. inhibition, % at 38.7 µM. 9.2% of 290,000 active. AID 2315; in the data active = inhibition mostly above about 28%, no sharp cut-off; inactive = mostly below about 43%
LmPK inh = LmPK (Leishmania mexicana) enzyme inhibition; Q27686; AID 1721; Potency, µM (series often up to 57.5 µM), hits mostly inhibitors; purified LmPK, Kinase-Glo ATP luminescence, 1 h; 0.37% of 290,000 active
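Purified LmPK (0.1 nM) with 0.5 mM PEP and 0.1 mM ADP in imidazole buffer pH 7.2 with MgCl2/KCl, 1 h at room temperature. ATP formed was read by luciferase luminescence and normalized to no-enzyme and uninhibited controls.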
Hits are given with their value; 0 = inactive; ? = inconclusive; - = no result given; + = active, no number; [ ] = another dose, or the depositor's remark. An excerpt weighted towards active compounds, which were near 14% of everything screened. Unless noted, calls follow the shape of the dose curve; as a rule, active = well fitted curve in the direction sought with a large enough effect; inconclusive = small, poorly fitted or top-dose-only effect, or another doubt; inactive = no such curve, though single readings can be large; an effect the other way counts as inactive or inconclusive.

SMILES	NS1 function inh	Giardia FBPA inh	CHX counter	Shiga inhibitor	LmPK inh
CC1CCN(CCCNC(=O)CCNC(=O)Cn2cnc3ccccc3c2=O)CC1	0	0	0	0	0
O=c1c2c3c(sc2nc2n1CCCC2)CCC3	0	0	0	0	0
COc1ccc(C)cc1NC(=O)CN(Cc1nnc(-c2ccc(Cl)cc2)o1)C1CCCC1	0	0	12.7	0	0
OCCCNc1c2c(nc3cc(-c4ccc(Cl)cc4)nn13)CCC2	0	0	5.9	40.4	0
C=CCn1c(C)cc(C2=NNC(=NC(C)(C)C)SC2)c1C	0	0	0	0	?
CC[C@H](C)[C@H](NC(=O)[C@H](Cc1ccc(O)cc1)NC(=O)[C@H](Cc1cnc[nH]1)NC(=O)[C@H](CCCNC(=N)N)NC(=O)[C@H](CC(C)C)NC(=O)[C@H](C)NC(=O)[C@H](CO)NC(=O)[C@H](Cc1ccc(O)cc1)NC(=O)[C@H](Cc1ccc(O)cc1)NC(=O)[C@H](CCCNC(=N)N)NC(=O)[C@H](C)NC(=O)[C@H](CC(C)C)NC(=O)[C@H](CC(=O)O)NC(=O)[C@H](CCC(=O)O)NC(=O)[C@H](C)NC(=O)[C@@H]1CCCN1C(=O)[C@H](C)NC(=O)[C@H](CC(=O)O)NC(=O)[C@H](CCC(=O)O)NC(=O)CNC(=O)[C@@H]1CCCN1C(=O)[C@H](CC(N)=O)NC(=O)[C@H](CC(=O)O)NC(=O)[C@@H]1CCCN1C(=O)[C@H](CCCCN)NC(=O)[C@@H](N)CO)C(=O)N[C@@H](CC(N)=O)C(=O)N[C@@H](CC(C)C)C(=O)N[C@H](C(=O)N[C@H](C(=O)N[C@@H](CCCNC(=N)N)C(=O)N[C@@H](CCC(N)=O)C(=O)N[C@@H](CCCNC(=N)N)C(=O)N[C@@H](Cc1ccc(O)cc1)C(N)=O)[C@@H](C)O)[C@@H](C)CC	-	0	0	0	-
O=C(COc1ccccc1)NC1=NCCS1	0	0	41	95	?
N#Cc1nc(-c2ccc(F)cc2)oc1NCc1ccco1	0	0	13	86	0
C/C(=N\OC(=O)c1ccc(F)cc1)c1sc(-c2ccccc2)nc1C	0	0	19	0	0
CC(Cc1ccccc1)[n+]1cc(/N=C(\[O-])Nc2ccccc2)on1 (centres undefined)	0	0	17	0	0
O=C(Cc1ccc(Br)cc1)N/N=C/c1cccnc1	0	-	0	0	0
COCC1CCN(C(=O)c2cc(COc3cc(C)c(Cl)c(C)c3)on2)C1 (centres undefined)	0	0	72.4	45.3	0
Cc1cccc(C(=O)Oc2ccc3ccc(O)cc3c2)c1	0	0	25	-	0
c1cnc(SCCOc2cccc3ccccc23)nc1	0	0	51.9	78.6	0
Cc1cc(OCc2cc(C(=O)N3CCC(Oc4cccnc4)CC3)no2)cc(C)c1Cl	0	-	0	0	0
O=C(c1cc(C(F)(F)F)cc(C(F)(F)F)c1)N1CCC[C@@]2(CCN(c3ccncc3)C2)C1	-	0	-	-	-
COc1cccc(CSc2nc3ccccc3[nH]2)c1	0	0	29.9	0	?
CCN(CC)CCC(c1ccc(OC)cc1)c1c(OC)cc(OC)c2c(C)cc(=O)oc12 (centres undefined)	-	0	53	124	-
O=C(O)c1cccc(N=Nc2c(S(=O)(=O)O)ccc3c2C(=O)c2ccccc2C3=O)c1O	0	-	-	-	-
FC(F)(F)c1ccc(CSc2ccccn2)cc1	0	0	19	53	0
Cc1onc(-c2ccccc2Cl)c1-c1nc(-c2ccccn2)no1	0	0	0	0	0
O=C(Nc1ccc(CN2CCOCC2)cc1)c1cc2ccccn2n1	0	0	22	38	0
Brc1ccc(C2=N[C@@H](Cc3ccccc3)CO2)cc1	-	0	57	+	-
COc1ccc(-c2nnc(NC(=O)C3CCCO3)s2)cc1 (centres undefined)	0	0	38	130	0
O=C1CN(C(=O)NCC(=O)N2CCCC2)c2ccccc2N1	0	-	0	0	0
SMILES	NS1 function inh	Giardia FBPA inh	CHX counter	Shiga inhibitor	LmPK inh
O=C1C2CC=CCC2C(=O)N1c1ccc(NCCc2ccccc2)c([N+](=O)[O-])c1 (centres undefined)	0	0	0	0	0
c1cc(CSSCc2ccncc2)ccn1	0	-	-	-	-
Cc1cc(/C=C(\C#N)C(=O)NC2CC2)c(C)[nH]1	0	0	68	94	0
c1ccc(CSc2nnc(-c3ccco3)n2Cc2ccco2)cc1	0	0	37	0	0
COCc1cc(C)nc2sc(C(=O)Nc3nccs3)c(N)c12	0	0	42	0	0
O=P(c1ccccc1)(c1ccccc1)C(O)c1ccccn1 (centres undefined)	0	?	0	0	0
O=C(c1cccc(-n2cnnn2)c1)N1CCOCC1	0	0	0	0	0
O=S(=O)(c1cc(F)ccc1F)N1CCC2(CC1)OCCO2	0	-	60.0	84.6	0
CCCc1nn(C)c(C(=O)Nc2ccc(Cl)cc2)c1Cl	0	0	24.9	0	0
COc1ccccc1/C=C/C=N/NC(=O)c1ccncc1	0	0	0	0	0
CN(C)c1ccc(-c2c(C3C4C=CCCC4(C)C(=O)N3Cc3ccccc3)ccc3ccccc23)cc1 (centres undefined)	-	0	0	0	-
COCCNC(=O)CN1N=C(c2ccc(C)cc2)CCC1=O	0	0	0	0	0
COc1cc2nccc(Oc3ccc(NC(=O)Nc4ccc(F)cc4F)c(F)c3)c2cc1OC	-	0	0	0	-
Fc1c(F)c(F)c(CSc2nc3ccccc3[nH]2)c(F)c1F	0	0	25.2	71.1	0
CCCNc1nc(Cl)nc(Nc2ccc(Cl)cc2)n1	0	0	15	0	0
CCc1cc(C(=O)NNC(=S)NCc2ccccc2)cs1	0	0	0	0	0
c1ccc2c(OCCCCN3CCCC3)cccc2c1	0	0	0	0	0
CCOC(=O)C(=O)/C(C#N)=C/Nc1ccccc1	0	0	0	0	0
Cn1c(SCc2nnc(-c3ccccc3)o2)nc2ccccc21	-	0	0	0	0
CCN1C(=O)[C@H]2[C@@H](c3ccc(OC)cc3)N3C(=O)CN(CCOC)C(=O)[C@@]3(C)[C@H]2C1=O	0	0	0	0	0
O=C(CN1CCCC1)Nc1nc(-c2ccc3c(c2)CCN3C(=O)c2ccccc2F)cs1	0	-	20	0	0
Cc1ccc(N(C)C2=NC(=O)CS2)cc1Cl	0	0	0	-	0
Cc1ccc(OCCN(C)C(=O)c2cc(COc3ccc(F)cc3F)on2)cc1	0	0	13	0	0
Clc1ccc(-n2ncc3c(NCCN4CCOCC4)ncnc32)cc1	0[9.22 µM]	0	43	121	0
COc1ccc(/C=N/NC(=O)c2nn(-c3ccc(Cl)cc3)c(=O)c3c(N)scc23)cc1	0	?	0	0	0
SMILES	NS1 function inh	Giardia FBPA inh	CHX counter	Shiga inhibitor	LmPK inh
CCN(CC)Cc1c(O)ccc2cc(-c3nc4ccccc4n3C)c(=O)oc12	0	0	11	0	0
CCOC(=O)CCC(=O)NCc1ccc2[nH]c(C)cc2c1	0	0	0	0	0
CSc1nc(C(C)C)ccc1CNC(=O)CC(C)c1ccccc1 (centres undefined)	0	0	0	0	0
O=[N+]([O-])c1ccccc1-c1ccc(/C=N/n2cnnc2)o1	0	0	0	0	0
Cc1cccc(C(=O)Nc2ccc3c(c2)nc(C)n3C)c1	0	0	39	41	0
COc1cc(OC)cc(C(=O)O/N=C(\N)c2ccccn2)c1	0	0	51	116	0
Nc1ccc(C(=O)OCCCc2nc3cc4ccccc4cc3[nH]2)cc1	0	?	0	0	0
CC(C)(C)NC(=O)C(OC(=O)c1cccs1)c1ccccc1 (centres undefined)	0	0	22	0	0
Cc1ccccc1CSc1nnc(-c2ccccn2)n1C	0	0	25.6	90.3	0
COc1ccc(N(CC(=O)NC2CCCC2)C(=O)c2ccc(C)s2)c(OC)c1	0	0	0	0	0
COc1ccc(-n2nc(C(=O)NCC(=O)N(C)Cc3ccccc3)c3ccccc3c2=O)c(OC)c1	0	0	0	0	0
CCN(CC(=O)Nc1ccc2c(c1)OCCO2)C(=O)/C=C/c1ccc(OC)cc1OC	0	0	28.5	59.8	0
O=C(Nc1ccccc1)OCC1CCCN2CCCCC12 (centres undefined)	0	0	0	0	0
COc1ccc(/C(C)=N/NC(=O)c2ccccc2OCc2ccccc2)c(OC)c1	0	0	33	165	0
